Results: PubChem BioAssay (NCATS)
A number with no mark means an inactive call. Inconclusive results are not listed. Activity calls are given as the source filed them. Calls come from the whole dose curve; as a rule, active = well fitted curve in the direction sought with a large enough effect; inconclusive = small, poorly fitted or top-dose-only effect, or another doubt; inactive = no such curve, though single readings can be large; an effect the other way counts as inactive or inconclusive.

target: Guanine nucleotide-binding protein G(i) subunit alpha-1 (Homo sapiens) (UniProt P63096); assay: qHTS Assay for Inhibitors of RGS12 GoLoco Motif Activity (Green Fluorophore) (AID 879); conditions: Galphai1/FITC-RGS12 GoLoco peptide, fluorescence polarization; series mostly up to 57.1 µM; activity, negative = inhibition: at the top concentration;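 note: 0% = labeled peptide with Gαi1 and full inhibition = labeled peptide alone without protein; negative values mean loss of peptide binding seen as reduced polarization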
Sequence (P63096 whole entry, looked up): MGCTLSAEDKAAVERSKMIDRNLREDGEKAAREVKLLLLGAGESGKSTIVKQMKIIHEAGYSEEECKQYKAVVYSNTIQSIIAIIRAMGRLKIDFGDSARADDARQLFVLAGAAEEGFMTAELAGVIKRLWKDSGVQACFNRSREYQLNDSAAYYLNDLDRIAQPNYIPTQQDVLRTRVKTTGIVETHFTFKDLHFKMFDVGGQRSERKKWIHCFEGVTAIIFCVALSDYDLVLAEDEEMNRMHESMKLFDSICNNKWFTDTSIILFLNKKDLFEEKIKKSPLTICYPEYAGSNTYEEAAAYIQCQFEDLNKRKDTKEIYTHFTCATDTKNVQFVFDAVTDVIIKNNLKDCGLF
In short: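 Fluorescence polarization assay: 50 nM Gαi1 with 10 nM FITC-labeled RGS12 GoLoco peptide in 10 mM Tris pH 7.5, 150 mM NaCl, 0.1 mM GDP, 0.05% NP40, 10 min at room temperature with compound.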

SMILES | activity, negative = inhibition | outcome
COc1cc(NS(C)(=O)=O)ccc1Nc1c2ccccc2nc2ccccc12 | -22.6% | 
O=C(O)c1cc2cc(Cc3cccnc3)ccc2o1 | -19.4% | 
CCCC1O[C@@H]2C[C@H]3[C@@H]4CCC5=CC(=O)C=C[C@]5(C)[C@H]4[C@@H](O)C[C@]3(C)[C@]2(C(=O)CO)O1 (stereo not given in full) | -13.2% | 
CNCCC=C1c2ccccc2CCc2ccccc21 | -9.4% | 
Oc1cc(O)c2c(c1)O[C@H](c1ccc(O)c(O)c1)[C@H](O)C2 | -14.3% | 
C1CCc2nnnn2CC1 | -1.7% | 
O=C1CCC(c2ccc(-n3ccnc3)cc2)=NN1 | -4.27% | 
N[C@@H](Cc1cnc[nH]1)C(=O)O | 6.07% | 
COc1cc(-c2ccc(=O)[nH]n2)ccc1OC(F)F | -3.83% | 
CCCn1c(=O)[nH]c(=O)c2[nH]cnc21 | -4.05% | 
C[N+]1(CCCCC[N+]2(C)CCCC2)CCCC1 | -8.86% | 
CC(C)NC[C@@H](O)COc1cccc2ccccc12 |  | inactive

target: Cytochrome P450 2C9 (Homo sapiens) (UniProt P11712); assay: qHTS Assay for Inhibitors and Substrates of Cytochrome P450 2C9 (AID 883); conditions: recombinant CYP2C9, luciferin-H luminescence, 60 min; series mostly up to 57.1 µM; activity change, negative = inhibition: at the top concentration; note: nearly all actives have a fitted effect of over 60% in size; note: potency is the fitted concentration of half-maximal effect; for activity change, negative = inhibition: % is set by controls: 0 for no effect and ±100 for the full control effect
Sequence (P11712 whole entry, looked up): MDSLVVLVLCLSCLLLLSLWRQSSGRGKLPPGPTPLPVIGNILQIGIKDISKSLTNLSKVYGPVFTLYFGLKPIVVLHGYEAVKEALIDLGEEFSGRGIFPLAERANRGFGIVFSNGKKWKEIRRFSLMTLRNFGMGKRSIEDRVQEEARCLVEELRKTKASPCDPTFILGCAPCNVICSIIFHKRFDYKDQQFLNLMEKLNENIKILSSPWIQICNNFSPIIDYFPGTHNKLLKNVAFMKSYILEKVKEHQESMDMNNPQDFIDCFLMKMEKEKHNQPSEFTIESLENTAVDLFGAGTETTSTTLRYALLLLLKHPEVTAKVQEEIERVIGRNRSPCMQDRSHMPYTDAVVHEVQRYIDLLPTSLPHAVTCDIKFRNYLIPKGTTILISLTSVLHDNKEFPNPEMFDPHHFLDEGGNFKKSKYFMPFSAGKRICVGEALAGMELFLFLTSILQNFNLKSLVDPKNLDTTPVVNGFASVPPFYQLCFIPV
In short: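 Human CYP2C9 (10nM) with Luciferin-H at 100uM (its KM) in 25mM KPO4; compound preincubated 10 min at 37C, then NADPH regeneration for 60 min at 37C. Luciferin read by luminescence after detection reagent; normalized to 57uM sulphaphenazole as full inhibition.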

SMILES | activity change, negative = inhibition | Potency
COc1cc(NS(C)(=O)=O)ccc1Nc1c2ccccc2nc2ccccc12 | 101% | 
COc1ccc(CCN2CCC(Nc3nc4ccccc4n3Cc3ccc(F)cc3)CC2)cc1 | -10.7% [at 25.6 µM] | 
CCOc1ccc(Cc2nccc3cc(OCC)c(OCC)cc23)cc1OCC |  | 3.98 µM (active)
CCCCOc1ccc(C(=O)CCN2CCCCC2)cc1 |  | 2.51 µM (active)
Cc1ccnc(NS(=O)(=O)c2ccc(N)cc2)n1 | 36.2% [at 25.6 µM] | 
CNCCC=C1c2ccccc2CCc2ccccc21 | -6.44% [at 11.4 µM] | 
COc1c(C)c2c(c(O)c1C/C=C(\C)CCC(=O)O)C(=O)OC2 | 4.99% | 
CCCn1c(=O)[nH]c(=O)c2[nH]cnc21 | 1.84% | 

target: Cytochrome P450 3A4 (Homo sapiens) (UniProt P08684); assay: qHTS Assay for Inhibitors and Substrates of Cytochrome P450 3A4 (AID 884); conditions: recombinant CYP3A4, Luciferin-PPXE luminescence; series mostly up to 57.1 µM; activity change, negative = inhibition: at the top concentration; note: nearly all actives have a fitted effect of over 50% in size; note: potency is the fitted concentration of half-maximal effect; for activity change, negative = inhibition: % is set by controls: 0 for no effect and ±100 for the full control effect
Sequence (P08684 whole entry, looked up): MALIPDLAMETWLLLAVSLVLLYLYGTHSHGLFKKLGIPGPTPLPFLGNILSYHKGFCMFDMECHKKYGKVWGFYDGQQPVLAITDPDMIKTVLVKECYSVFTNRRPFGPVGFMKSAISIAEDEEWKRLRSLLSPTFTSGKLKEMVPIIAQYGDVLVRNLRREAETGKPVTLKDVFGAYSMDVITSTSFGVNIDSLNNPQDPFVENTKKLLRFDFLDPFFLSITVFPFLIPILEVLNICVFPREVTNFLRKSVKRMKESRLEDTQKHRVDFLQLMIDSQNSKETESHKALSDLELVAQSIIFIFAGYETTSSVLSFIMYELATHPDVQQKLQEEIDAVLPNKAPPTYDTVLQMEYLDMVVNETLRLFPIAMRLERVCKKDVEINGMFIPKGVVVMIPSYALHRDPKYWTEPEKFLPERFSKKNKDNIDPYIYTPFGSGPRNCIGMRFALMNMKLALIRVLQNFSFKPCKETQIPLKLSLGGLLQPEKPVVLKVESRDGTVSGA
In short: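 20 nM human CYP3A4 with 25 uM Luciferin-PPXE (at KM) in 200 mM KPO4, preincubated 10 min with compound; NADPH regeneration started a 60 min RT reaction. Luciferin detected by luminescence, normalized to 57 uM ketoconazole as full inhibition.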

SMILES | activity change, negative = inhibition | Potency
Cc1c(N(C)CS(=O)(=O)O)c(=O)n(-c2ccccc2)n1C | -6.07% | 
O=C(O)c1cc2cc(Cc3cccnc3)ccc2o1 | -27.6% | 
CC(CCc1ccccc1)NCC(O)c1ccc(O)c(C(N)=O)c1 (stereo not given) | 3.07% | 
CCCCCCCCCCCCCCCCOP(=O)([O-])OCC[N+](C)(C)C | -4.34% | 
CO/N=C1\CN(c2nc3c(cc2F)c(=O)c(C(=O)O)cn3C2CC2)CC1CN (stereo not given) | -24.3% | 
CN1CCN(C(c2ccccc2)c2ccccc2)CC1 | -2.53% | 
Cc1ccnc(NS(=O)(=O)c2ccc(N)cc2)n1 | 2.07% | 
C1CCc2nnnn2CC1 | -20.5% | 
CCN1CCN(c2cc3c(cc2F)c(=O)c(C(=O)O)cn3C2CC2)CC1 | -9.55% | 
O=C1CCC(c2ccc(-n3ccnc3)cc2)=NN1 |  | 1.58 µM (active)
CCN(CC)C(=O)N1CCN(C)CC1 | -17.1% | 
CC(C)(CO)[C@@H](O)C(=O)NCCCO | -15.5% | 
COc1cc(-c2ccc(=O)[nH]n2)ccc1OC(F)F | -16.1% | 
CCOc1ccc2nc3cc(N)ccc3c(N)c2c1 | -27.7% | 
CCCn1c(=O)[nH]c(=O)c2[nH]cnc21 | -7.08% | 
CC(C)NC[C@@H](O)COc1cccc2ccccc12 | -8.18% | 
CC(=O)N(O)CCCCCNC(=O)CCC(=O)N(O)CCCCCNC(=O)CCC(=O)N(O)CCCCCN | -12.3% | 

target: Cytochrome P450 3A4 (Homo sapiens) (UniProt P08684); assay: qHTS Assay for Activators of Cytochrome P450 3A4 (AID 885); conditions: recombinant CYP3A4, Luciferin-PPXE luminescence, 60 min; series mostly up to 57.1 µM; activity change, positive = activation: at the top concentration; note: nearly all actives have a fitted effect of over 65% in size
In short: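 Human CYP3A4 (20 nM) with Luciferin-PPXE at 25 uM (its KM) in 200 mM KPO4; 10 min compound preincubation, then NADPH regeneration and 60 min reaction at RT. Luciferin read by luminescence; normalized to 57 uM ketoconazole full inhibition.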

SMILES | activity change, positive = activation | Potency
COc1cc(NS(C)(=O)=O)ccc1Nc1c2ccccc2nc2ccccc12 | -37.6% | 
O=C(O)c1cc2cc(Cc3cccnc3)ccc2o1 | -44.3% | 
COc1ccc(CCN2CCC(Nc3nc4ccccc4n3Cc3ccc(F)cc3)CC2)cc1 | -50.2% | 
CCOc1ccc(Cc2nccc3cc(OCC)c(OCC)cc23)cc1OCC | -108% | 
CCCC1O[C@@H]2C[C@H]3[C@@H]4CCC5=CC(=O)C=C[C@]5(C)[C@H]4[C@@H](O)C[C@]3(C)[C@]2(C(=O)CO)O1 (stereo not given in full) | -87.6% | 
CCCCOc1ccc(C(=O)CCN2CCCCC2)cc1 | -34.8% | 
CNCCC=C1c2ccccc2CCc2ccccc21 |  | inactive
Oc1cc(O)c2c(c1)O[C@H](c1ccc(O)c(O)c1)[C@H](O)C2 | -54.4% | 
O=C1CCC(c2ccc(-n3ccnc3)cc2)=NN1 | -94.3% | 
N[C@@H](Cc1cnc[nH]1)C(=O)O | -38.8% | 
COc1c(C)c2c(c(O)c1C/C=C(\C)CCC(=O)O)C(=O)OC2 |  | inactive

target: Cytochrome P450 2D6 (Homo sapiens) (UniProt P10635); assay: qHTS Assay for Inhibitors and Substrates of Cytochrome P450 2D6 (AID 891); conditions: recombinant CYP2D6, luciferin-ME EGE luminescence; series mostly up to 57.1 µM; activity change, negative = inhibition: at the top concentration; note: nearly all actives have a fitted effect of over 60% in size; note: potency is the fitted concentration of half-maximal effect;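 for activity change, negative = inhibition: luciferin methyl ether substrate demethylated by CYP2D6 with NADPH regeneration; % is set by controls: 0 for no effect and ±100 for the full control effect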
Sequence (P10635 whole entry, looked up): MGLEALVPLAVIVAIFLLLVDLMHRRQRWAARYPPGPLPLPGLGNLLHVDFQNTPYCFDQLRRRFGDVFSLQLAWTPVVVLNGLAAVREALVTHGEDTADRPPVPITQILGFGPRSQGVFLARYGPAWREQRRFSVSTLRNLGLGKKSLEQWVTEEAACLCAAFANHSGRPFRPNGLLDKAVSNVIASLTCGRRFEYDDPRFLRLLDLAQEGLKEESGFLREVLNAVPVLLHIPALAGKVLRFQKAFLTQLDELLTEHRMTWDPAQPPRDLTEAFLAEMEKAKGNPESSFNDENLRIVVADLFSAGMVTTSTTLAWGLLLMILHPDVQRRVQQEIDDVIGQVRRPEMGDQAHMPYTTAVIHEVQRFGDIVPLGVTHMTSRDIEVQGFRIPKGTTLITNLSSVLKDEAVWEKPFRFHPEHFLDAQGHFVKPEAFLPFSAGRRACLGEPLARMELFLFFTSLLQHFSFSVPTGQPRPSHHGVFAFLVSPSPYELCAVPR
In short: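 Human CYP2D6 (5 nM) with 30 uM Luciferin-ME EGE (at Km) in 100 mM KPO4, compound preincubated 10 min, then NADPH regeneration system for 60 min at room temperature. Luciferin read by luminescence; normalized to 1.43 uM quinidine.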

SMILES | Potency | activity change, negative = inhibition
COc1ccc(CCN2CCC(Nc3nc4ccccc4n3Cc3ccc(F)cc3)CC2)cc1 | 7.94 µM (active) | 
CCCCOc1ccc(C(=O)CCN2CCCCC2)cc1 | 5.01 µM (active) | 
CNCCC=C1c2ccccc2CCc2ccccc21 | 3.16 µM (active) | 
O=C1CCC(c2ccc(-n3ccnc3)cc2)=NN1 | 2.51 µM (active) | 
COc1cc(-c2ccc(=O)[nH]n2)ccc1OC(F)F |  | 0.004%
COc1c(C)c2c(c(O)c1C/C=C(\C)CCC(=O)O)C(=O)OC2 |  | -1.09%
CCCn1c(=O)[nH]c(=O)c2[nH]cnc21 |  | 1.08%
